How the values were obtained:
Test in all cases: yeast three-hybrid, YBZ-1, SC-Leu-His + 0.5 mM 3-AT, 4 days
Settings in all cases: tags: N-Gal4 AD-HA kept; label: inside an RPR1-promoter hybrid RNA with tandem MS2 sites; ssRNA
PUM1 PUF domain R3-RSW = PUM1 PUF domain R3-RSW (Homo sapiens, UniProt Q14671 828-1176, C935R;R936S;Q939W)
Method in brief: (§1)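 Each repeat of the Pumilio-1 PUF domain was randomized at its three base-contacting residues, and these libraries were co-expressed from a centromeric plasmid with matching RNA elements in strain YBZ-1. After four days on SC-Leu (input) or SC-Leu-His + 0.5 mM 3-AT (selection), the repeat regions were PCR-amplified and Illumina-sequenced. The interaction score compares variant frequency between input and selection as a log change, computed in log2 with a pseudocount of 1 for absent variants.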

PUM1 PUF domain R3-TFG = PUM1 PUF domain R3-TFG (Homo sapiens, UniProt Q14671 828-1176, C935T;R936F;Q939G)
Method in brief: as §1

PUM1 PUF domain R3-VSK = PUM1 PUF domain R3-VSK (Homo sapiens, UniProt Q14671 828-1176, C935V;R936S;Q939K)
Method in brief: as §1

PUM1 PUF domain R3-RTI = PUM1 PUF domain R3-RTI (Homo sapiens, UniProt Q14671 828-1176, C935R;R936T;Q939I)
Method in brief: as §1

PUM1 PUF domain R6-LYV = target: T1, PUM1 PUF domain R6-LYV (Homo sapiens, UniProt Q14671 828-1176, N1043L;Q1047V)
T1 sequence: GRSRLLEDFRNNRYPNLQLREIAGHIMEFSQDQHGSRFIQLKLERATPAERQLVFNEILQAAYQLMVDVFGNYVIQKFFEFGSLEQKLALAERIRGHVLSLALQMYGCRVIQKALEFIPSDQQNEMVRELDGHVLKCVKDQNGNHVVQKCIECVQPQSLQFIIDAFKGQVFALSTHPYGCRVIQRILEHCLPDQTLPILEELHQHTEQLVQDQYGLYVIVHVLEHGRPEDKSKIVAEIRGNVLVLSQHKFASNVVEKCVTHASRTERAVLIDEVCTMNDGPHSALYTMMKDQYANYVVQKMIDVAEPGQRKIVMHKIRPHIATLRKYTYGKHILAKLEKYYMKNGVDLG
Method in brief: as §1

PUM1 PUF domain R5-EAE = PUM1 PUF domain R5-EAE (Homo sapiens, UniProt Q14671 828-1176, C1007E;R1008A;Q1011E)
Method in brief: as §1

PUM1 PUF domain R5-WHY = PUM1 PUF domain R5-WHY (Homo sapiens, UniProt Q14671 828-1176, C1007W;R1008H;Q1011Y)
Method in brief: as §1

PUM1 PUF domain R7-KWK = PUM1 PUF domain R7-KWK (Homo sapiens, UniProt Q14671 828-1176, S1079K;N1080W;E1083K)
Method in brief: as §1

PUM1 PUF domain R5-RNG = PUM1 PUF domain R5-RNG (Homo sapiens, UniProt Q14671 828-1176, C1007R;R1008N;Q1011G)
Method in brief: as §1

PUM1 PUF domain R2-AYW = PUM1 PUF domain R2-AYW (Homo sapiens, UniProt Q14671 828-1176, N899A;Q903W)
Method in brief: as §1

“GGCUAGAACUAGUGGAUCCCCCGGCGCCCGGCGGCUCGAGCCCGGGUAAGUGUAAUUAGUCUGCAUGCCGCCGGGCGCCAUGCCUGCAGGUCGACUCUAGAAAACAUG” was tested, and the binding signal (PUM1 PUF domain R3-RSW) was 3.81 log2 enrichment (interaction score), the binding signal (PUM1 PUF domain R3-TFG) was 2.64 log2 enrichment (interaction score) and the binding signal (PUM1 PUF domain R3-VSK) was 3.36 log2 enrichment (interaction score). For the same sequence, the binding signal (PUM1 PUF domain R3-RTI) was 3.21 log2 enrichment (interaction score).
“GGCUAGAACUAGUGGAUCCCCCGGCGCCCGGCGGCUCGAGCCCGGGUAAGUGUAAAUAGUCUGCAUGCCGCCGGGCGCCAUGCCUGCAGGUCGACUCUAGAAAACAUG” was tested, and the binding signal (PUM1 PUF domain R6-LYV) was 2.81 log2 enrichment (interaction score).
In the case of “GGCUAGAACUAGUGGAUCCCCCGGCGCCCGGCGGCUCGAGCCCGGGUAAGUGUGAAUAGUCUGCAUGCCGCCGGGCGCCAUGCCUGCAGGUCGACUCUAGAAAACAUG”, the binding signal (PUM1 PUF domain R5-EAE) is reported as 3.11 log2 enrichment (interaction score) and the binding signal (PUM1 PUF domain R5-WHY) is reported as 5.78 log2 enrichment (interaction score).
“GGCUAGAACUAGUGGAUCCCCCGGCGCCCGGCGGCUCGAGCCCGGGUAAGUGUAAGUAGUCUGCAUGCCGCCGGGCGCCAUGCCUGCAGGUCGACUCUAGAAAACAUG” was tested, and the binding signal (PUM1 PUF domain R3-RSW) was 0.87 log2 enrichment (interaction score) and the binding signal (PUM1 PUF domain R3-TFG) was 2.15 log2 enrichment (interaction score).
In the case of “GGCUAGAACUAGUGGAUCCCCCGGCGCCCGGCGGCUCGAGCCCGGGUAAGUAUAAAUAGUCUGCAUGCCGCCGGGCGCCAUGCCUGCAGGUCGACUCUAGAAAACAUG”, the binding signal (PUM1 PUF domain R7-KWK) is reported as 2.56 log2 enrichment (interaction score).
“GGCUAGAACUAGUGGAUCCCCCGGCGCCCGGCGGCUCGAGCCCGGGUAAGUGUCAAUAGUCUGCAUGCCGCCGGGCGCCAUGCCUGCAGGUCGACUCUAGAAAACAUG” was tested, and the binding signal (PUM1 PUF domain R5-RNG) was 2.64 log2 enrichment (interaction score).
“GGCUAGAACUAGUGGAUCCCCCGGCGCCCGGCGGCUCGAGCCCGGGUAAGUGUAACUAGUCUGCAUGCCGCCGGGCGCCAUGCCUGCAGGUCGACUCUAGAAAACAUG” was tested, and the binding signal (PUM1 PUF domain R3-TFG) was 0.95 log2 enrichment (interaction score).
For “GGCUAGAACUAGUGGAUCCCCCGGCGCCCGGCGGCUCGAGCCCGGGUAAGUGUUAAUAGUCUGCAUGCCGCCGGGCGCCAUGCCUGCAGGUCGACUCUAGAAAACAUG”, the binding signal (PUM1 PUF domain R5-RNG) was 4.63 log2 enrichment (interaction score).
In the case of “GGCUAGAACUAGUGGAUCCCCCGGCGCCCGGCGGCUCGAGCCCGGGUAAGUCUAAAUAGUCUGCAUGCCGCCGGGCGCCAUGCCUGCAGGUCGACUCUAGAAAACAUG”, the binding signal (PUM1 PUF domain R7-KWK) is reported as 2.57 log2 enrichment (interaction score).
For “GGCUAGAACUAGUGGAUCCCCCGGCGCCCGGCGGCUCGAGCCCGGGUAAGUGUAAAAAGUCUGCAUGCCGCCGGGCGCCAUGCCUGCAGGUCGACUCUAGAAAACAUG”, the binding signal (PUM1 PUF domain R2-AYW) was 3.05 log2 enrichment (interaction score).
